Source: PubChem (National Center for Advancing Translational Sciences (NCATS))
This is a sample that favours compounds with a hit; in the whole collection about 6.1% have one here.
ATXN2 expr inh: inhibitors of ATXN2 expression; HEK-293 ATXN2-luciferase reporter, luminescence, 24 h; Potency, µM (highest dose often 57 µM), most hits filed as inhibitors; 0.72% of 360,000 active; AID 1745845; also: nearly all actives have a fitted effect of over 55% in size
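qHTS (up to 57 uM final) was run with 24 h compound exposure of reporter cells at 37 °C. Each well was multiplexed: SteadyGlo luminescence measured ATXN2-luciferase expression after a fluorogenic Gly-Phe-AFC viability readout (25 uM final).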
HepG2 viability: HepG2 cytotoxicity, counter-screen for TGF-b inhibitors; HepG2 CAGA-GFP viability, ATP luminescence, 18 h; Potency, µM (titrated, usually from 46.1 µM), hits mostly cytotoxic; 0.76% of 410,000 active; AID 588856
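CellTiter-Glo luminescence gave cytotoxicity after 18 hours at 37 degrees C. The cells were HepG2 CAGA-GFP in 1% FBS DMEM, stimulated with 500 pg/mL TGF-beta after compound addition. %Activity was normalised to no-cell wells (complete cell-killing) and DMSO (no toxicity), and curves were fitted and classified.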
VP16 counter: inhibits Gal4-VP16 luciferase reporter, ROR gamma counter-screen; Drosophila S2 Gal4-VP16 UAS-luciferase, luminescence, 20 h; Potency, µM (doses to about 53.6 µM), most hits filed as inhibitors; 3.5% of 310,000 active; AID 2546;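 also: Gal4-VP16 expression switched on by copper sulfate through the metallothionein promoter; nearly all actives have a fitted effect of over 50% in size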
TGFb inhibitor: TGF-b pathway inhibition | HepG2 CAGA-GFP TGF-b/SMAD3 reporter, GFP fluorescence, 18 h; TGF-beta stimulated, 500 pg/mL final | Potency, µM (series often up to 46.1 µM), actives largely listed as inhibitors | 1.2% of 410,000 active; also: nearly all actives have a fitted effect of over 65% in size
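Read-out: total well GFP (ex488/em500-530) summed from mean per-cell fluorescence. Cells: HEPG2 CAGA-GFP, 1% FBS DMEM, 18 h at 37 degrees C with 500 pg/mL final TGF-beta. Unstimulated wells served as the full-inhibition control; stimulated DMSO wells = 0%.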
S2 tox: cell viability loss in ATXN counter-screen | Potency, µM (doses to about 56.7 µM), most hits filed as cytotoxic | S2 cells (HEK-293 line with an ATXN2-luciferase reporter) viability, CellTiter-Fluor protease fluorescence, 24 h | AID 651635 | 0.49% of 400,000 active; also: nearly all actives have a fitted effect of over 40% in size
RORg inh: blocks mouse ROR gamma transcriptional activity; Potency, µM (doses to about 53.6 µM), hits mostly inhibitors; 5.4% of 310,000 active; AID 2551; Drosophila S2 Gal4-RORgamma UAS-luciferase reporter, 20 h; P51450; also: nearly all actives have a fitted effect of over 60% in size
Target sequence (P51450 whole entry, looked up, the tested form may be a part): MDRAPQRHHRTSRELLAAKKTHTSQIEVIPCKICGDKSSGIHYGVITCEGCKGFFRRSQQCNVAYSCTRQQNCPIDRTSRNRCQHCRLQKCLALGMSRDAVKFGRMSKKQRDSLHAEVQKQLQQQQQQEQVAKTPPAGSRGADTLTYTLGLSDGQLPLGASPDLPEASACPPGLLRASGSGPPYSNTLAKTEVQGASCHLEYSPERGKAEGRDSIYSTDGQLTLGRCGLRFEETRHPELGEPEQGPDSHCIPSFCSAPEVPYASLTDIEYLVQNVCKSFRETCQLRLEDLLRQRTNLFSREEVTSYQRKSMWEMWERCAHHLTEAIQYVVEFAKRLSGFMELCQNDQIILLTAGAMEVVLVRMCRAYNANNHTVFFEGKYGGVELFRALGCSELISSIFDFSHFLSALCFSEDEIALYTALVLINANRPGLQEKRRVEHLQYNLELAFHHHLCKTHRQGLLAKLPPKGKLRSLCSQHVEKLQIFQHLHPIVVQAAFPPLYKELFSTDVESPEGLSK
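Compounds are pin-transferred onto Drosophila Schneider cells expressing a copper-inducible Gal4–ROR gamma transactivation domain fusion. After 1 hr, copper sulfate is added to 700 uM final; luciferase is read 20 hr later.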
Of the large screens only hits and unclear results are named; the others gave an inactive call; ! = a repeat was not active. Calls follow the shape of the dose curve; as a rule, active = well fitted curve in the direction sought with a large enough effect; inconclusive = small, poorly fitted or top-dose-only effect, or another doubt; inactive = no such curve, though single readings can be large; an effect the other way counts as inactive or inconclusive.

CCN(CC)Cc1cc(Nc2c3ccccc3nc3c4ccccc4n(C)c23)cc(CN(CC)CC)c1O	ATXN2 expr inh 20µM, S2 tox 32µM (no result: VP16 counter, RORg inh)
CC(C)=C1C2CCC1C1C(=O)N(c3nc(-c4ccc(C(C)C)cc4)c(C)s3)C(=O)C21 (centres undefined)	VP16 counter inconclusive
Cc1ccc(NC2=C(c3ccc(C(F)(F)F)cc3)C(=O)c3ccccc32)cc1C	HepG2 viability 13µM (no result: VP16 counter, RORg inh)
CNC(=S)N/N=C/c1cccc(OCc2ccccc2F)c1	VP16 counter 4.47µM, TGFb inhibitor inconclusive, RORg inh 2.24µM
CC(C)N1CCN(c2ccc(C(=O)c3c(-c4ccc(O)cc4)sc4cc(O)ccc34)cc2)CC1	VP16 counter inconclusive (no result: ATXN2 expr inh, HepG2 viability, TGFb inhibitor, S2 tox)
CC(=O)c1cccc(-c2csc(N3CCC(C(N)=O)CC3)n2)c1	none (no result: VP16 counter, RORg inh)
COc1ccc(C2CC(O)(c3ccccc3)Oc3cc(OC)ccc32)cc1 (centres undefined)	HepG2 viability 13µM!, VP16 counter inconclusive, TGFb inhibitor 18µM, S2 tox inconclusive, RORg inh inconclusive
COc1ccc(-c2nn(-c3ccccc3)cc2/C=N/NS(=O)(=O)c2ccccc2)cc1	TGFb inhibitor inconclusive, S2 tox inconclusive, RORg inh inconclusive
CCOC(=O)COc1ccc(S(=O)(=O)NCc2ccncc2)cc1	VP16 counter 11.2µM, RORg inh inconclusive
CCCCCCCC/C=C/C(=O)O	none (no result: HepG2 viability, VP16 counter, TGFb inhibitor, RORg inh)
O=C(Nc1cccc2ccccc12)C1CCCC1	none
Cc1ccc(NC(=O)CCNS(=O)(=O)c2ccc3c(c2)CCCC(=O)N3)cc1	none (no result: VP16 counter, RORg inh)
OCc1ccc2c(c1)c(-c1ccc3c(c1)OCCO3)c(-c1ccccc1)n2-c1ccccc1	ATXN2 expr inh inconclusive, TGFb inhibitor 20µM, S2 tox inconclusive (no result: VP16 counter, RORg inh)
O=C1/C(=C\c2ccc(Cl)cc2)CCC1CNc1ccc(Cl)cc1 (centres undefined)	ATXN2 expr inh inconclusive, S2 tox inconclusive (no result: VP16 counter, RORg inh)
Cc1ccc(O)c(-c2cc(-c3ccccc3[N+](=O)[O-])[nH]n2)c1	VP16 counter inconclusive, TGFb inhibitor inconclusive, RORg inh inconclusive (no result: S2 tox)
Cn1cc(/C=N\NC(=O)c2cccs2)c2ccccc21	VP16 counter inconclusive, RORg inh 8.9µM
Cc1cc[n+](CCC2CCCCC2)cc1	TGFb inhibitor inconclusive (no result: ATXN2 expr inh, VP16 counter, S2 tox, RORg inh)
CN1OC[C@@H]2CN(Cc3ccccc3)[C@H](c3cccc(N4CCOCC4)c3)C[C@@H]21	none (no result: VP16 counter, RORg inh)
O=C(N/N=C/c1cc([N+](=O)[O-])ccc1O)c1cc(-c2ccccc2)nc2ccccc12	ATXN2 expr inh 10µM, VP16 counter 4µM, S2 tox inconclusive, RORg inh 3.2µM
Cc1ccc(NC(=O)Cn2c(=O)c3ccccc3n3nncc23)cc1	none (no result: VP16 counter, RORg inh)
N#Cc1cccc(-c2nc(NCc3ccccc3)c3ccccc3n2)c1	none (no result: ATXN2 expr inh, HepG2 viability, TGFb inhibitor, S2 tox)
COc1ccc2cc(C(N)=O)c(=Nc3ccc(C)cc3)oc2c1	RORg inh inconclusive
COCCn1c(=O)c(-c2cccs2)nc2cnc(Oc3ccc(OC)cc3)nc21	none (no result: ATXN2 expr inh, HepG2 viability, TGFb inhibitor, S2 tox)
Oc1ccc(Br)cc1/C=N/Nc1ncc(-c2ccccc2)cn1	RORg inh 11µM
S=C(N/N=C1\C2CN3CCN(C2)CC1(c1ccccc1)C3)Nc1ccccc1	VP16 counter 2.8µM, TGFb inhibitor inconclusive, RORg inh 5µM
Cc1cc(Nc2ccccc2)n2nc(C)c(-c3ccccc3)c2n1	none (no result: ATXN2 expr inh)
COc1cccc(C(=O)NC(=S)Nc2ccc(N3CCCC3)cc2)c1	VP16 counter 8.91µM, RORg inh 2µM
COc1ccccc1N=c1oc2cc(O)ccc2cc1C(N)=O	HepG2 viability 10µM, RORg inh inconclusive (no result: S2 tox)
CO[C@H]1C=CO[C@@]2(C)Oc3c(C)c(O)c4c(O)c(c(C=NN5CCN(C)CC5)c(O)c4c3C2=O)NC(=O)C(C)=CC=C[C@H](C)[C@H](O)[C@@H](C)[C@@H](O)[C@@H](C)[C@H](OC(C)=O)[C@@H]1C	S2 tox 28.2µM
CC(C)NC(=S)N/N=C/c1cc(Br)ccc1O	VP16 counter 4.5µM, TGFb inhibitor inconclusive, RORg inh 5µM
COC(=O)[C@@H]1CCCN1Cc1ccc2c(c1)CN(Cc1cccn1-c1ncccn1)CCO2	none (no result: ATXN2 expr inh, HepG2 viability, VP16 counter, TGFb inhibitor, RORg inh)
CCc1ccc(-c2nc3cc(NC(=O)c4ccc(F)cc4)ccc3o2)cc1	none (no result: VP16 counter, RORg inh)
O=C(NC(c1ccccc1)c1cc(Cl)c2cccnc2c1O)c1cccnc1 (centres undefined)	VP16 counter 0.79µM, RORg inh 0.63µM (no result: ATXN2 expr inh, HepG2 viability, TGFb inhibitor, S2 tox)
CN(C)c1ccc(/C=N/N=C2/NC(=O)/C(=C/c3ccc([N+](=O)[O-])cc3)S2)cc1	VP16 counter inconclusive, RORg inh 2.82µM
Cn1c2c(c(=O)n(C)c1=O)C(c1ccccc1C(F)(F)F)CC(=O)N2 (centres undefined)	TGFb inhibitor inconclusive (no result: VP16 counter, RORg inh)
C/C(=N/NC(=O)c1ccc(O)cc1)c1cccc([N+](=O)[O-])c1	VP16 counter 13µM, RORg inh 3.2µM
O=C(O)c1ccc(N/N=C/c2cc(Br)cs2)cc1	VP16 counter 1µM, RORg inh 6.31µM
NS(=O)(=O)c1ccc(CNC(=S)Nc2cc(S(=O)(=O)N3CCOCC3)ccc2Cl)cc1	none (no result: VP16 counter, RORg inh)
CC(C)(C)c1ccc(C(=O)N2CCC(=O)N(C(COCc3ccccc3)Cc3ccccc3)CC2)cc1 (centres undefined)	ATXN2 expr inh inconclusive, VP16 counter 14µM, TGFb inhibitor inconclusive (no result: S2 tox)
O=C(/C=C/c1cn(-c2ccccc2)nc1-c1ccc2c(c1)OCCO2)NCCO	VP16 counter inconclusive, RORg inh inconclusive
CCN(C(=O)CSc1cc(-c2ccccc2)c2ccc(OC)cc2n1)C1CCS(=O)(=O)C1 (centres undefined)	TGFb inhibitor inconclusive
Cc1cc(C)nc(-n2nc(C)c3c2NC(=O)CC3c2ccccc2OC(C)C)n1 (centres undefined)	ATXN2 expr inh inconclusive (no result: VP16 counter, S2 tox, RORg inh)
CCCn1c(=O)c(C(=O)NCCc2ccc(OC)c(OC)c2)c(O)c2ccccc21	VP16 counter inconclusive, TGFb inhibitor inconclusive, RORg inh 11µM
COc1cccc(C(C)NC(=S)NCc2ccc(F)cc2)c1 (centres undefined)	ATXN2 expr inh inconclusive, VP16 counter 8.91µM, TGFb inhibitor inconclusive, RORg inh 5.01µM
